Source: the supplement of paper PMC11732987, “Enantioselective OTUD7B fragment discovery through chemoproteomics screening and high-throughput optimisation” (Communications Chemistry, 2025)

Assays:
Experiment in all cases: log2 ratio of Biotin-Ahx-Ub-VS probe labelling (fragment/DMSO); higher = less target engagement (more negative = stronger competition), active = hit call of the paper (q ≤ 0.05, log2 ratio ≤ -1)
Details in all cases: compound concentration: 200 uM; treatment time: 3 h
USP34 = USP34 (UniProt Q70CQ2)
Outline: (§1)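 Triplicate samples of HEK293T lysate, 495 µg each, received fragment at 200 µM or vehicle for 3 h, followed by Biotin-Ahx-Ub-VS (0.5 µM final) for 1 h. After NeutrAvidin enrichment of labelled DUBs and LysC/trypsin digestion, peptides were run by diaPASEF LC-MS/MS. The values are average log2 fragment/vehicle ratios from global-median-normalised Spectronaut label-free quantities, tested by unpaired t-test on proteins having ≥2 unique peptides.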

USP36 = target: T1, USP36 (UniProt Q9P275)
T1 sequence (whole entry): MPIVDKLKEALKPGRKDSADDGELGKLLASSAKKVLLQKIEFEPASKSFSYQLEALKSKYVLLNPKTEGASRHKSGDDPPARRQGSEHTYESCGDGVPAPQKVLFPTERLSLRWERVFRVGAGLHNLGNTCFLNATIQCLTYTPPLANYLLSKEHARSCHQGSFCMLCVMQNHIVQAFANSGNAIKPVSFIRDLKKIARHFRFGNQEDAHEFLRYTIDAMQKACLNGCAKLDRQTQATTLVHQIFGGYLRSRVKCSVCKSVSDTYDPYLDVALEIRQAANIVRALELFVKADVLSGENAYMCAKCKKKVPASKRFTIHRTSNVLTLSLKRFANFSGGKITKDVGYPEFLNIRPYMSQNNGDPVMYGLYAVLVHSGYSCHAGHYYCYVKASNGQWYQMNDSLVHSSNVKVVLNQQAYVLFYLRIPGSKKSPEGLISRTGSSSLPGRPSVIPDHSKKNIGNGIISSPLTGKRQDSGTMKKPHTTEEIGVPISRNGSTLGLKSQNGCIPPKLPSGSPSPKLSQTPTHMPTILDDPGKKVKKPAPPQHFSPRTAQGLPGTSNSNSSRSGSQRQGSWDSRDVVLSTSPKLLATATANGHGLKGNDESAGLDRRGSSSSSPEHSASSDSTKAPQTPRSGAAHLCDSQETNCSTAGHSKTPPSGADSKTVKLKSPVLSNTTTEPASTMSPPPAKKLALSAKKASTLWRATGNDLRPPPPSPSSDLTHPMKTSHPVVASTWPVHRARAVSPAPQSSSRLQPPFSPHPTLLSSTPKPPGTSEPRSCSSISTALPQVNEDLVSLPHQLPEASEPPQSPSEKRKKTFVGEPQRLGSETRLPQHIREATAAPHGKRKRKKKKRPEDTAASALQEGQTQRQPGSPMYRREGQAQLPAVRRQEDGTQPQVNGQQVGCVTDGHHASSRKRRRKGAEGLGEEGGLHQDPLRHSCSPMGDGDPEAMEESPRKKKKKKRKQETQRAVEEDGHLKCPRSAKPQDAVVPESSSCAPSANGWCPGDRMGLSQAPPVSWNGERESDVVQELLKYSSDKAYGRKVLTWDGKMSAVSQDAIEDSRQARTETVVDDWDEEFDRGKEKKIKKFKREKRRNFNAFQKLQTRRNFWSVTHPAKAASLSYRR
Outline: as §1

USP38 = target: T2, USP38 (UniProt Q8NB14)
T2 sequence (whole entry): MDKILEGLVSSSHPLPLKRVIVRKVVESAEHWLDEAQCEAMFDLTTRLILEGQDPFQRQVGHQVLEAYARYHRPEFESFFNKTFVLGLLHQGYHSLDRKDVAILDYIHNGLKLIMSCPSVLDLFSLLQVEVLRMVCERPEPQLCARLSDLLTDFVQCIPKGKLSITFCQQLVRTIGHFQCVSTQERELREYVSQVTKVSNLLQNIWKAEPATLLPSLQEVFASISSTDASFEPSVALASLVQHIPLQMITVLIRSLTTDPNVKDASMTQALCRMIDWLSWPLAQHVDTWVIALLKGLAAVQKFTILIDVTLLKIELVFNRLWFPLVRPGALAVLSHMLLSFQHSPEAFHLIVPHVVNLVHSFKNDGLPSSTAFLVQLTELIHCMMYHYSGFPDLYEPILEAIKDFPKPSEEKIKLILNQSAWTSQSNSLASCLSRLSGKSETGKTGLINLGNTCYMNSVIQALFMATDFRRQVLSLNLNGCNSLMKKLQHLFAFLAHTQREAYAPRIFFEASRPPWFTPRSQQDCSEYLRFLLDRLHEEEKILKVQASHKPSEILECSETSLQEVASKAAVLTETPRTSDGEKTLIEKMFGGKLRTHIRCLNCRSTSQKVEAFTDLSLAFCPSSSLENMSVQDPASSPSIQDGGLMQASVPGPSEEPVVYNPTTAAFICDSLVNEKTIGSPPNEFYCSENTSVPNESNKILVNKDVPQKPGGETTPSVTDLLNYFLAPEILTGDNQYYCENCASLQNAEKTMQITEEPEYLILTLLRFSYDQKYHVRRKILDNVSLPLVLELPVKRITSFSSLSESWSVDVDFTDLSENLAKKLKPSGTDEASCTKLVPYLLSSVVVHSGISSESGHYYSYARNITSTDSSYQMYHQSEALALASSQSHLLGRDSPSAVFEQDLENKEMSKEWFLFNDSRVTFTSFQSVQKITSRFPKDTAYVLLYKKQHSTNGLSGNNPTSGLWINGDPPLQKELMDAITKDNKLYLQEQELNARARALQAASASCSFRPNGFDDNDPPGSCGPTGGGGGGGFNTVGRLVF
Outline: as §1

USP39 = target: T3, USP39 (UniProt Q53GS9)
T3 sequence (whole entry): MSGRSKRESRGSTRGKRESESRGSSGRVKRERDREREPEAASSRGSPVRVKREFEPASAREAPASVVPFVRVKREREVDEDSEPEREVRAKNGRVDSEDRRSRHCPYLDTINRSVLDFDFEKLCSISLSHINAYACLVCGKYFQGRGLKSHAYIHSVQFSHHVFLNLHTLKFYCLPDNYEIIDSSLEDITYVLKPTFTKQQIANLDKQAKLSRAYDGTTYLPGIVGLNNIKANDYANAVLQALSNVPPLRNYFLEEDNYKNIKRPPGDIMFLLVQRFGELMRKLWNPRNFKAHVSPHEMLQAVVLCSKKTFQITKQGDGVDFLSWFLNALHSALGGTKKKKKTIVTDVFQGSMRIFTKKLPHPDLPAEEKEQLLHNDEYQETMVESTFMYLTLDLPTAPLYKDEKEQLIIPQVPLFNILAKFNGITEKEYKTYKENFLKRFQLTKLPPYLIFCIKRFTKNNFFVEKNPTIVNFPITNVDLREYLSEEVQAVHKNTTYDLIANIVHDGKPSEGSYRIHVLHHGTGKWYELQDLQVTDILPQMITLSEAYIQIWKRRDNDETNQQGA
Outline: as §1

USP4 = target: T4, USP4 (UniProt Q13107)
T4 sequence (whole entry): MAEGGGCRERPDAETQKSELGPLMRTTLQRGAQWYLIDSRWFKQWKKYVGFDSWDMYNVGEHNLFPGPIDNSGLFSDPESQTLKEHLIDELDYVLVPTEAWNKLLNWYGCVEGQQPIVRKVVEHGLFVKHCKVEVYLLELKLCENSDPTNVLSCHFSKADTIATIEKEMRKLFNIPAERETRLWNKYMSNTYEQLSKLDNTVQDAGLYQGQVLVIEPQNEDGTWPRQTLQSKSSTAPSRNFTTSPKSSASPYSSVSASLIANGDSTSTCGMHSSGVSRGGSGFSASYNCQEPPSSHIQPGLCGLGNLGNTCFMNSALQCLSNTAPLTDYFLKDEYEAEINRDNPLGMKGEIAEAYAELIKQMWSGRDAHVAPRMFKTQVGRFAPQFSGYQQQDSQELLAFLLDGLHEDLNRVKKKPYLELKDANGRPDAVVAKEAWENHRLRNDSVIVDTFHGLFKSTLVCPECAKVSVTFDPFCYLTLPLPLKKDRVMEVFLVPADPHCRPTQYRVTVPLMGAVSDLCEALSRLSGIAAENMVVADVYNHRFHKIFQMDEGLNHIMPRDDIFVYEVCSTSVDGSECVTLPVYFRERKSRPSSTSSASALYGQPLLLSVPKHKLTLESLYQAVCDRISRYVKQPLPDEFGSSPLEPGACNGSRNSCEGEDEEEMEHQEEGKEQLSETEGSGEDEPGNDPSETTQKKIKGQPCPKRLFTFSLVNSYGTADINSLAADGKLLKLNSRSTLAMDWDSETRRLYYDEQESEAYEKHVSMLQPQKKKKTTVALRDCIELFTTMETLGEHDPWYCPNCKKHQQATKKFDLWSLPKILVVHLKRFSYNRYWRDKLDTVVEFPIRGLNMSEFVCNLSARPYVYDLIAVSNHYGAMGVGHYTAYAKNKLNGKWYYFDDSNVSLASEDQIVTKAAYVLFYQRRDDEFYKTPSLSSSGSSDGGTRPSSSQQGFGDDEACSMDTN
Outline: as §1

Measured: log2 ratio of Biotin-Ahx-Ub-VS probe labelling

USP34, sequence (Q70CQ2 whole entry, the tested form may be a part): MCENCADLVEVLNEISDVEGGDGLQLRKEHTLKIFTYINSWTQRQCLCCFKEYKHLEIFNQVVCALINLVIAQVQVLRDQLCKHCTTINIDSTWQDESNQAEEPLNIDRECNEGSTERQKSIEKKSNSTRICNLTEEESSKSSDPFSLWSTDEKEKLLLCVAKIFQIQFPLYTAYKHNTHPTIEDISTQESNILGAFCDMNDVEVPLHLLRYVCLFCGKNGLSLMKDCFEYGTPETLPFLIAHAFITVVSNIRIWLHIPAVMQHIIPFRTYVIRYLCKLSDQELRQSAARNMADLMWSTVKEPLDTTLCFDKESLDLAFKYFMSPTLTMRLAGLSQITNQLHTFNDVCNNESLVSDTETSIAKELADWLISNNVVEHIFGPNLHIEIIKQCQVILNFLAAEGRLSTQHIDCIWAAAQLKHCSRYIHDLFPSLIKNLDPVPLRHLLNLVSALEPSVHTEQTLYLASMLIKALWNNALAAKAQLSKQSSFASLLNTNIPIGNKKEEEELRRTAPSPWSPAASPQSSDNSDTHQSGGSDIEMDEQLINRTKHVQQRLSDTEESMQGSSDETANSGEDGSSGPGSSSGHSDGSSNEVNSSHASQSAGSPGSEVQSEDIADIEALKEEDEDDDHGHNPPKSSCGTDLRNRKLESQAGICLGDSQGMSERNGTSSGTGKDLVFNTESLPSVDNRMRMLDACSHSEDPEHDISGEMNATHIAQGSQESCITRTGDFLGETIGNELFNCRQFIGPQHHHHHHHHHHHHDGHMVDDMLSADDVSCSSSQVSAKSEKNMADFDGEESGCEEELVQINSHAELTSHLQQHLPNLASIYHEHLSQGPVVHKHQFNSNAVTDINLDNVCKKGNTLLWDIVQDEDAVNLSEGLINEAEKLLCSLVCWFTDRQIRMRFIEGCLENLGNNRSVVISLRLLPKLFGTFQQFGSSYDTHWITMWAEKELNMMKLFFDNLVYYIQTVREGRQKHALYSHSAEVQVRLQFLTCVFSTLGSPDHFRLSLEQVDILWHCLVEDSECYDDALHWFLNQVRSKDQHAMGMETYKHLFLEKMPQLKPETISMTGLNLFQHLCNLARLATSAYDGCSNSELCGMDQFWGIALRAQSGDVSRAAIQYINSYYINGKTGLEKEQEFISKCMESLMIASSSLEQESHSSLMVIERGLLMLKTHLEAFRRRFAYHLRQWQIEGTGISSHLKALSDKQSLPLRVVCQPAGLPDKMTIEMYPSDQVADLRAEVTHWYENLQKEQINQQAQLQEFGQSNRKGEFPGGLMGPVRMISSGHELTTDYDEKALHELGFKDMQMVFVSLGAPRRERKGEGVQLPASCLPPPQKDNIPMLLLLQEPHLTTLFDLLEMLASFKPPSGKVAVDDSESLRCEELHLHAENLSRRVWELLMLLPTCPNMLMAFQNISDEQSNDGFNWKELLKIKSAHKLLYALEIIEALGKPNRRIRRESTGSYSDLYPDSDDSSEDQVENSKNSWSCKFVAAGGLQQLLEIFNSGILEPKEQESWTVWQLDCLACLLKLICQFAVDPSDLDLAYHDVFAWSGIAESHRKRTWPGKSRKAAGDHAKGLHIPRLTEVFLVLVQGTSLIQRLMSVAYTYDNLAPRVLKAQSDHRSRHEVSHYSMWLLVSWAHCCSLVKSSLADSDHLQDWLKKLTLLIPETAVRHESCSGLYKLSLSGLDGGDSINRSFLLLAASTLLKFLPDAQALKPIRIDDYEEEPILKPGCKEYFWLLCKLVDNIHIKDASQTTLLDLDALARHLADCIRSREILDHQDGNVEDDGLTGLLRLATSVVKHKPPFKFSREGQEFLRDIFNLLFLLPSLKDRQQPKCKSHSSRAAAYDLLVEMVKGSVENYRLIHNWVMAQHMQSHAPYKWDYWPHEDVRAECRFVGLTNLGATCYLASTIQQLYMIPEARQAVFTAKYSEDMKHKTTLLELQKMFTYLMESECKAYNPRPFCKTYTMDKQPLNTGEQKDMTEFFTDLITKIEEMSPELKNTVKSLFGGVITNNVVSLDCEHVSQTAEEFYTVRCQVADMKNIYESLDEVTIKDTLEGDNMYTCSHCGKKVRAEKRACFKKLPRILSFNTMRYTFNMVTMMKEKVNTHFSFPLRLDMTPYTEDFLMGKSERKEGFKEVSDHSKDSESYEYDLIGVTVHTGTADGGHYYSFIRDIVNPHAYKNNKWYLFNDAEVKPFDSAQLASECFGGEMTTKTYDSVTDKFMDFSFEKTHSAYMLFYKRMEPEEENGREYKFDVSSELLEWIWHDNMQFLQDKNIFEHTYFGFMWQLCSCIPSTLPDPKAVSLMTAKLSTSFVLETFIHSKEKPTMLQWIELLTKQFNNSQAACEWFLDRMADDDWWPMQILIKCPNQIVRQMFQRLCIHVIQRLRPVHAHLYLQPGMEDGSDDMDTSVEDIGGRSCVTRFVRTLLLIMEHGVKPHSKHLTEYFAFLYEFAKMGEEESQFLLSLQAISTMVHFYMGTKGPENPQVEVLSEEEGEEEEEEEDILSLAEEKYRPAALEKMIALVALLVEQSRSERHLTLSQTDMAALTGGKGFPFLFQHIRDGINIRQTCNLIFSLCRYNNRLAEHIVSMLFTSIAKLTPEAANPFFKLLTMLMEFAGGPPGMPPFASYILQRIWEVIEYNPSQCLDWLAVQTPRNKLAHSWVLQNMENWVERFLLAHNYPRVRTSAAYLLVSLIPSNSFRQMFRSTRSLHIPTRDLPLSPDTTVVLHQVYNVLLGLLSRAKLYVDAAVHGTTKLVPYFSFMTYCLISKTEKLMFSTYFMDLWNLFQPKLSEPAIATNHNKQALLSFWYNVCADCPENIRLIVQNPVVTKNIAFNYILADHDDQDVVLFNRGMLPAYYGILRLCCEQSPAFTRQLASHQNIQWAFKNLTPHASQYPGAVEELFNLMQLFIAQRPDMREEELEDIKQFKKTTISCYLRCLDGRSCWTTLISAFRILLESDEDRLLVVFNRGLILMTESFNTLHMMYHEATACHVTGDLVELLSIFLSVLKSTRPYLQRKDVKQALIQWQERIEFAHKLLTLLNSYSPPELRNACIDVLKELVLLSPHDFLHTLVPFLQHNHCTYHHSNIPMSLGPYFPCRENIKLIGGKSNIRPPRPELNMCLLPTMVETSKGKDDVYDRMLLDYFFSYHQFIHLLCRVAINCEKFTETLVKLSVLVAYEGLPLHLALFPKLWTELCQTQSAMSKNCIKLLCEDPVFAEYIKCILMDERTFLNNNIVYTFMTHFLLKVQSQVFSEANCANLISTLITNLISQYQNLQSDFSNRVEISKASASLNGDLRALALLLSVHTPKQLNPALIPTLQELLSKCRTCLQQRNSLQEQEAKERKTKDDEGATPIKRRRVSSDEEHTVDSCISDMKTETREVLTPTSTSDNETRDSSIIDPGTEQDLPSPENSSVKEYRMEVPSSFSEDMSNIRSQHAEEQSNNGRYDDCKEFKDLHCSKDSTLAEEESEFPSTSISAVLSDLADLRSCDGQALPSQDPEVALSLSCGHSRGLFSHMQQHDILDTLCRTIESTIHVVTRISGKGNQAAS

O=C(CCl)NCc1ccc(N2CCOCC2)c(F)c1
inactive: USP34 -0.0627 | USP36 -0.165 | USP38 0.104 | USP39 0.0411 | USP4 0.263
